# Assay results as given in article PMC7155171, “Probing the Open Global Health Chemical Diversity Library for Multistage-Active Starting Points for Next-Generation Antimalarials” (ACS Infectious Diseases, 2020).
# How the values were obtained:
# [1] = tested on: P. berghei liver stage (PbLuc); design: species or system HepG2-A16-CD81; P. berghei luciferase sporozoite infection of hepatocytes, liver stage luminescence; conditions: inhibitor; for PbLuc primary screen (10uM): inhibition % (n=1): 48 h
# [2] = tested on: HepG2-A16-CD81 hepatocytes; design: Uninfected hepatocyte viability, CellTiter-Glo luminescence; conditions: cytotoxicity primary screen, inhibitor
smiles,measurement,setting,value
CCc1c(C)[nH]c2cc(C3CCN(Cc4ccc(F)cc4)C3)nn2c1=O (stereo not drawn) [DDD01060568],PbLuc primary screen (10uM): inhibition % (n=1),[1],66.5%
same,PbLuc primary screen (2uM): inhibition % (n=1),[1],40.31%
same,HepG2 toxicity primary screen (10uM): inhibition % (n=1),[2],-18.6%
Cc1[nH]n(C2CCS(=O)(=O)C2)c(=O)c1CCc1ccccc1 (stereo not drawn) [DDD01026977],PbLuc primary screen (10uM): inhibition % (n=1),[1],5.33%
same,PbLuc primary screen (2uM): inhibition % (n=1),[1],-33.83%
same,HepG2 toxicity primary screen (10uM): inhibition % (n=1),[2],-50.25%
Cc1ccc(S(=O)(=O)Cc2noc([C@@H]3C[C@@H](O)CN3C(C)C)n2)cc1 [DDD01025534],PbLuc primary screen (10uM): inhibition % (n=1),[1],44.5%
same,PbLuc primary screen (2uM): inhibition % (n=1),[1],0.1961%
same,HepG2 toxicity primary screen (10uM): inhibition % (n=1),[2],0.317%
CCc1cc(=O)n2nc(C3CCCN3C(=O)c3ccccn3)cc2[nH]1 (stereo not drawn) [DDD01057178],PbLuc primary screen (10uM): inhibition % (n=1),[1],18.85%
same,PbLuc primary screen (2uM): inhibition % (n=1),[1],-15.38%
same,HepG2 toxicity primary screen (10uM): inhibition % (n=1),[2],-0.805%
CCc1c(C)[nH]c2cc(C3CCN(Cc4cccc(F)c4)C3)nn2c1=O (stereo not drawn) [DDD01060569],PbLuc primary screen (10uM): inhibition % (n=1),[1],77.3%
same,PbLuc primary screen (2uM): inhibition % (n=1),[1],65.74%
same,HepG2 toxicity primary screen (10uM): inhibition % (n=1),[2],-6.43%
Cc1ccccc1CN(C)C(=O)CCC1=NC(=C2N=CN=N2)NO1 [DDD01062116],PbLuc primary screen (10uM): inhibition % (n=1),[1],13.7%
same,PbLuc primary screen (2uM): inhibition % (n=1),[1],27.4706%
same,HepG2 toxicity primary screen (10uM): inhibition % (n=1),[2],-42.09%
Cc1nc(N2CCCC2)ncc1-c1cc(=O)n2ncnc2[nH]1 [DDD01038581],PbLuc primary screen (10uM): inhibition % (n=1),[1],16.8%
same,PbLuc primary screen (2uM): inhibition % (n=1),[1],10.62%
same,HepG2 toxicity primary screen (10uM): inhibition % (n=1),[2],10.6%
COc1cccc(C2=NN=CC2=C2NC(CN3CCCC3)=NO2)c1 [DDD01247208],PbLuc primary screen (10uM): inhibition % (n=1),[1],34%
same,PbLuc primary screen (2uM): inhibition % (n=1),[1],45.82%
same,HepG2 toxicity primary screen (10uM): inhibition % (n=1),[2],-23.2%
Cc1[nH]n(-c2ccc(F)cc2)c2nnc(N)c1-2 [DDD01065623],PbLuc primary screen (10uM): inhibition % (n=1),[1],46.4%
same,PbLuc primary screen (2uM): inhibition % (n=1),[1],39.0185%
same,HepG2 toxicity primary screen (10uM): inhibition % (n=1),[2],13.6%
COc1ccc(-c2c(C)nn3c(N)c(C#N)nnc23)cc1 [DDD01035158],PbLuc primary screen (10uM): inhibition % (n=1),[1],3.19%
same,PbLuc primary screen (2uM): inhibition % (n=1),[1],-31.95%
same,HepG2 toxicity primary screen (10uM): inhibition % (n=1),[2],-8.26%
COc1cccc(Cn2nc(C)c3c(NC(=O)C(C)OC)[nH]nc32)c1 (stereo not drawn) [DDD01063202],PbLuc primary screen (10uM): inhibition % (n=1),[1],39.7%
same,PbLuc primary screen (2uM): inhibition % (n=1),[1],-10.78%
same,HepG2 toxicity primary screen (10uM): inhibition % (n=1),[2],-2.03%
CCc1c(C)[nH]c2cc(C3CCN(Cc4ccccc4F)C3)nn2c1=O (stereo not drawn) [DDD01270117],PbLuc primary screen (10uM): inhibition % (n=1),[1],85.9%
same,PbLuc primary screen (2uM): inhibition % (n=1),[1],29.7326%
same,HepG2 toxicity primary screen (10uM): inhibition % (n=1),[2],1.7%
Cc1ncc(CN2CCc3c([nH]c4cc(C5CC5)nn4c3=O)C2)n1C [DDD01058398],PbLuc primary screen (10uM): inhibition % (n=1),[1],47.1%
same,PbLuc primary screen (2uM): inhibition % (n=1),[1],42.53%
same,HepG2 toxicity primary screen (10uM): inhibition % (n=1),[2],6.62%
